ELG1 DNA repair: qHTS screen for small molecules that inhibit ELG1-dependent DNA repair in human embryonic kidney (HEK293T) cells expressing luciferase-tagged ELG1. Potency, µM (series often up to 46.1 µM), for inactives: top-dose activity change, negative = inhibition, most hits filed as inhibitors. AID 504467, 2011. HEK293T ELG1-luciferase reporter, luminescence, 16 h; DNA damage induced by 5-fluorouridine. 2.3% of 330,000 active; also: % is scaled to controls: 0 for no effect and ±100 for the full control effect; nearly all actives have a fitted effect of over 55% in size
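Reporter activity after DNA damage by 5-fluorouridine is monitored. Compound-treated cells incubate 16 hr at 37 °C, then ONE-Glo is added for 30 min before luminescence reading.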
FLuc counter: qHTS profiling assay for firefly luciferase inhibitor/activator using purifed enzyme and Km concentrations of substrates (counterscreen for miR-21 project). Potency, µM (doses to about 57.5 µM), without a hit: top-dose activity change, negative = inhibition, usual class: inhibitors. purified FLuc, Km substrates, luminescence inhibition. 6.9% of 360,000 active. AID 588342, 2011. Luciferin 4-monooxygenase (Photinus pyralis), P08659;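 also: plate controls were vehicle for no effect and reference inhibitor for full effect; nearly all actives have a fitted effect of over 55% in size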
Target sequence (P08659 whole entry, looked up): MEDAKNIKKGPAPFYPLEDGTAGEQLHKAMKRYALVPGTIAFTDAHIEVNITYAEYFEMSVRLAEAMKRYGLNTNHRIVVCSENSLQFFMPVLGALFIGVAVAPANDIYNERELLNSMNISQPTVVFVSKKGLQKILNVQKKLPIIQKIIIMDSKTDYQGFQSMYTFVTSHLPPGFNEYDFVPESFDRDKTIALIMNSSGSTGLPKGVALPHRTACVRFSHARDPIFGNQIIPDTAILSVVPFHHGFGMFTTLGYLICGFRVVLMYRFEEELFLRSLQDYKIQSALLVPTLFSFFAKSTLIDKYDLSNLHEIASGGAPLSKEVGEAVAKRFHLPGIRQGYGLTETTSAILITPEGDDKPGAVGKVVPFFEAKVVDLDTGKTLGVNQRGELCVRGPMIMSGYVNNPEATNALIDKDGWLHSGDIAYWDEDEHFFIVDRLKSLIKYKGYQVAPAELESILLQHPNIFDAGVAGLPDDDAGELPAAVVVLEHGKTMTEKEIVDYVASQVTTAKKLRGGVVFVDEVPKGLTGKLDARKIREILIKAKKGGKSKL
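Biochemical qHTS of compounds, final roughly 60 µM downward over six points, against 10 nM purified firefly luciferase using Km concentrations of substrates (10 uM D-luciferin, 10 uM ATP) in Tris acetate pH 7.5 buffer; luminescence output.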
Rab9 prom act: qHTS Assay for Rab9 Promoter Activators; 2.8% of 320,000 active; Potency, µM (highest dose often 9.22 µM), without a hit: at the top dose activation, negative = inhibition, usual class: activators; AID 485297, 2010; Huh7 Rab9 promoter-luciferase reporter, luminescence, 24 h; also: % of control where 0% means no effect; nearly all actives have a fitted effect of over 60% in size
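Luciferase signal after 10 min detection reagent at ambient indicates Rab9 promoter upregulation; stably transfected Huh7 cells were treated 24 h with compound in DMSO at 37 °C, 5% CO2.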
ELG1 genotoxic: qHTS screen for small molecules that induce genotoxicity in human embryonic kidney (HEK293T) cells expressing luciferase-tagged ELG1; HEK293T ELG1-luciferase reporter, luminescence, 16 h; Potency, µM (top dose mostly 46 µM), without a hit: at the top dose activity change, positive = activation, most hits filed as activators; 1.3% of 330,000 active; AID 504466, 2011; also: % of control where 0% means no effect; nearly all actives have a fitted effect of over 60% in size
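Reporter readout depends on ELG1 protein level, which increases with genetic stress. After 16 hr compound exposure at 37 °C, luciferase activity was quantified using ONE-Glo.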
NPC1 promoter act: qHTS Assay for NPC1 Promoter Activators; Huh7 NPC1 promoter luciferase reporter, 24 h; AID 485313, 2010; 2.4% of 320,000 active; Potency, µM (series often up to 9.22 µM), for the others: top-dose activation, actives largely listed as activators; also: % of control where 0% means no effect; nearly all actives have a fitted effect of over 60% in size
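Luminescence read-out of NPC1 promoter-driven luciferase in stably transfected Huh7 cells; compounds delivered in DMSO and left 24 h at 37C, 5% CO2, qHTS titration format.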
SMN2 splice up: qHTS Assay for Enhancers of SMN2 Splice Variant Expression | HEK293 SMN2-luciferase splicing reporter, luminescence, 30-36 h | Potency, µM (series often up to 46.1 µM), for the others: top-dose activity change, positive = activation, usual class: activators | 2.8% of 210,000 active | AID 1458, 2008; also: % of control where 0% means no effect; nearly all actives have a fitted effect of over 55% in size
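HEK293 cells carry an SMN2 minigene-luciferase reporter in which exon 7 inclusion puts luciferase in frame. Cells were seeded at 2000 cells/well, attached for 10-12 hours, then exposed to compounds for 30-36 hours at 37C before ONE-Glo luminescence.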
An asterisk follows results filed as active; [ ] = dose if it differs, or a comment. Most compounds without a hit are left out; they make up all but 9.4% or so of the library. Calls follow the shape of the dose curve; as a rule, active = well fitted curve in the direction sought with a large enough effect; inconclusive = small, poorly fitted or top-dose-only effect, or another doubt; inactive = no such curve, though single readings can be large; an effect the other way counts as inactive or inconclusive. Potency is read from the fitted curve at half-maximal effect.

How did COc1ccc(-c2nc3ccccc3o2)cc1NC(=O)c1cccnc1 do in these assays?
FLuc counter: 11µM*; SMN2 splice up: -1%

How did COc1ccc(C(=O)NC(C(=O)NCC2CCCO2)C(C)C)cc1 (configuration not stated) do in these assays?
ELG1 DNA repair: 7%; FLuc counter: -3%; Rab9 prom act: 12%; ELG1 genotoxic: 0%; NPC1 promoter act: -2%; SMN2 splice up: 0%

How did Cc1cccc(-c2nc(C#N)c(N3CCCCC3)o2)c1 do in these assays?
ELG1 DNA repair: inconclusive; FLuc counter: 13µM*; Rab9 prom act: inconclusive; ELG1 genotoxic: inconclusive; NPC1 promoter act: inconclusive

How did CC(C)c1nc2ccc(C(=O)NCc3ccc(F)cc3)cc2o1 do in these assays?
FLuc counter: 2%

How did COc1ccc(N(C)C(=O)CCn2cnc3onc(-c4ccc(F)cc4)c3c2=O)c(OC)c1 do in these assays?
FLuc counter: 3%

What do the screens show for `O=C(CCCn1c(=S)[nH]c2cc3c(cc2c1=O)OCO3)N1CCN(c2ccc(F)cc2)CC1`?
ELG1 DNA repair: 16µM*; FLuc counter: 0%; Rab9 prom act: 0%; ELG1 genotoxic: -14%; NPC1 promoter act: -3%; SMN2 splice up: -22%

Results for O=C(Nc1cccc(S(=O)(=O)NC2=NCCC2)c1)c1ccccc1 ?
ELG1 DNA repair: -5%; ELG1 genotoxic: -1%

Results for CCOC(=O)c1nc(Nc2ccc(Nc3ccccc3)cc2)c2ccccc2n1 ?
ELG1 DNA repair: 7.3µM*; FLuc counter: inconclusive; Rab9 prom act: -3%; ELG1 genotoxic: -25%; NPC1 promoter act: -7%; SMN2 splice up: -58%

Results for Nc1nonc1-n1nnc(C(=O)N/N=C/c2cccnc2)c1-c1cccs1 ?
ELG1 DNA repair: -1%; FLuc counter: inconclusive; Rab9 prom act: -5%; ELG1 genotoxic: -8%; NPC1 promoter act: -12%

What do the screens show for `Oc1ccc(O)c(-c2cnns2)c1`?
ELG1 DNA repair: inconclusive; FLuc counter: 8.5µM*; Rab9 prom act: -6%; ELG1 genotoxic: -1%; NPC1 promoter act: -14%; SMN2 splice up: 9%

How did CCc1nc2oc3ccccc3c(=O)c2c(=O)n1CCOC do in these assays?
ELG1 DNA repair: 6%; FLuc counter: -1%; Rab9 prom act: -14%; ELG1 genotoxic: 2%; NPC1 promoter act: 0%; SMN2 splice up: -9%

What do the screens show for `CCCCOC(=O)Sc1nc2ccccc2o1`?
ELG1 DNA repair: -29%; FLuc counter: 15µM*; Rab9 prom act: -11%; ELG1 genotoxic: -7%; NPC1 promoter act: -2%; SMN2 splice up: 13%

What do the screens show for `Clc1ccc(/C=C\c2nc(Cl)c(-c3ccc(Cl)cc3)c(Cl)n2)cc1`?
SMN2 splice up: -4%[9.22 µM]

How did O=C(NCc1ccc(Cl)cc1)c1ccc(NC(=O)N2CC3CCCN3c3ccccc32)cc1 (configuration not stated) do in these assays?
FLuc counter: -13%; SMN2 splice up: -12%

Results for CC(=O)Nc1ccc(-c2csc(Nc3ncccn3)n2)cc1 ?
ELG1 DNA repair: inconclusive; FLuc counter: inconclusive; Rab9 prom act: 0.56µM*; ELG1 genotoxic: 9.2µM*; NPC1 promoter act: 0.56µM*; SMN2 splice up: 5µM*

What do the screens show for `O=C(Nc1ccc2oc(-c3cccnc3)nc2c1)c1ccc2c(c1)OCCO2`?
ELG1 DNA repair: inconclusive; FLuc counter: 2.4µM*; Rab9 prom act: 29%; ELG1 genotoxic: inconclusive; NPC1 promoter act: 11%

What do the screens show for `COCCNc1nc(-c2cc3ccccc3o2)cs1`?
ELG1 DNA repair: inconclusive; FLuc counter: 1.5µM*; Rab9 prom act: 1µM*; ELG1 genotoxic: inconclusive; NPC1 promoter act: 1.6µM*; SMN2 splice up: 3.2µM*

Results for COc1ccc(C(=O)O/N=C(\N)c2ccccn2)c(OC)c1 ?
ELG1 DNA repair: inconclusive; FLuc counter: 2.7µM*; Rab9 prom act: 0.5µM*; ELG1 genotoxic: 1.5µM*; NPC1 promoter act: 0.5µM*

What do the screens show for `N=c1oc2cc(O)ccc2cc1C(=O)Nc1nc2ccccc2s1`?
ELG1 DNA repair: inconclusive; FLuc counter: 0.19µM*; Rab9 prom act: 3.2µM*; ELG1 genotoxic: 6.5µM*; NPC1 promoter act: 4µM*; SMN2 splice up: 0%

How did COC(=O)[C@@]1(Cc2ccc(OC)cc2)[C@H]2c3cc(C(=O)N(C)C)n(C)c3C[C@H]2CN1C(=O)c1ccccc1 do in these assays?
SMN2 splice up: 25%

Results for Cc1cc(C)n2nc(-c3ccc(Br)cc3)cc2n1 ?
ELG1 DNA repair: inconclusive; FLuc counter: 2.7µM*; Rab9 prom act: inconclusive; ELG1 genotoxic: inconclusive; NPC1 promoter act: 3.5µM*

How did CC(C)c1cc(C(=O)Nc2cccc(Cl)c2)no1 do in these assays?
ELG1 DNA repair: inconclusive; FLuc counter: 0.95µM*; Rab9 prom act: 0.89µM*; ELG1 genotoxic: inconclusive; NPC1 promoter act: 0.89µM*; SMN2 splice up: 11µM*

How did CCc1ccccc1NC(=O)C1CCCN(c2nnc(-n3c(C)ccc3C)s2)C1 (configuration not stated) do in these assays?
FLuc counter: -3%; SMN2 splice up: -6%

Results for CC=O ?
SMN2 splice up: -5%

How did Cc1nc(N2CCOCC2)c2nc(-c3ccccc3)n(CCN3CCCCC3)c2n1 do in these assays?
SMN2 splice up: -3%

How did Oc1c(N=Nc2ccc(F)cc2)ccc2ccccc12 do in these assays?
ELG1 DNA repair: inconclusive; FLuc counter: 0.6µM*; Rab9 prom act: 4.5µM*; ELG1 genotoxic: 2.1µM*; NPC1 promoter act: 3.2µM*

Assay outcomes as filed in PubChem.
